# Calls of active or inactive are those of the source. The calls were made as follows: active = hit-call score of the fitted dose curve at least 0.9, where 1 is the maximum; inactive = score below 0.9.
# Assays:
# [1] = ATG_GLI_CIS: Attagene CIS-FACTORIAL HepG2 Assay for human Zinc Finger Protein GLI1 (AID 2282945); conditions: HepG2, Attagene cis-factorial reporter mRNA, GLI element; actives raise or lower the signal
# In short: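 Transiently transfected HepG2 cells report endogenous transcription factor activity via cis-element-driven reporter units. After 24 h compound exposure, reporter mRNA was measured by RT-PCR with capillary electrophoresis; bidirectional fitting against DMSO baseline.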
# [2] = ATG_GRE_CIS: Attagene CIS-FACTORIAL HepG2 Assay for human Glucocorticoid Response Elements (GRE) (AID 2282947); conditions: HepG2 GRE cis-reporter, Attagene multiplex mRNA; actives raise or lower the signal
# In short: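 Endogenous transcription factor activity is read through cis-element reporter constructs transiently transfected into HepG2 cells. After 24 h treatment, labelled RT-PCR products are resolved by capillary electrophoresis; DMSO sets baseline for bidirectional curve fitting.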
# [3] = ATG_ISRE_CIS: Attagene CIS-FACTORIAL HepG2 Assay for human Interferon Regulatory Factor 1 (IRF1) binding to an Interferon-Stimulated Response Element (ISRE) (AID 2282948); conditions: HepG2 ISRE cis-reporter (Attagene), mRNA transcription readout; actives raise or lower the signal
# In short: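 Cell-based cis-reporter assay; HepG2; 24 h exposure; reporter mRNA by RT-PCR plus capillary electrophoresis fluorescence; activity in either direction scored relative to DMSO.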
# [4] = ATG_M_32_CIS: Attagene CIS-FACTORIAL HepG2 Assay for M32 Transcription Factor (Internal Marker) (AID 2282949); conditions: HepG2 Attagene cis-factorial M32 reporter, mRNA; actives raise or lower the signal;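 also: background control marker of the multiplexed CIS panel rather than a real target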
# In short: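 Internal background marker read-out: RT-PCR/capillary electrophoresis fluorescence of reporter transcripts from transiently transfected HepG2 cells after 24 h chemical exposure. Activity fitted bidirectionally relative to DMSO negative control.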
# [5] = ATG_M_06_CIS: Attagene CIS-FACTORIAL HepG2 Assay for M06 Transcription Factor (Internal Marker) (AID 2282950); conditions: HepG2 Attagene CIS-FACTORIAL M06 internal marker reporter; actives raise or lower the signal
# In short: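 Steps: transfect HepG2 with multiplexed cis-element reporter constructs; dose chemical 24 h; extract RNA with DNase treatment; reverse-transcribe, PCR-amplify, 6-FAM label, HpaI digest; separate fragments by capillary electrophoresis. Activity fitted both directions versus DMSO.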
# [6] = target: Hypoxia-inducible factor 1-alpha (Homo sapiens) (UniProt Q16665); test: ATG_HIF1a_CIS: Attagene CIS-FACTORIAL HepG2 Assay for human Hypoxia Inducible Factor 1 (HIF1A) (AID 2282951); conditions: HepG2 Attagene cis-factorial HIF1a reporter transcription; actives raise or lower the signal
# Hypoxia-inducible factor 1-alpha (Homo sapiens), sequence (Q16665 whole entry, looked up): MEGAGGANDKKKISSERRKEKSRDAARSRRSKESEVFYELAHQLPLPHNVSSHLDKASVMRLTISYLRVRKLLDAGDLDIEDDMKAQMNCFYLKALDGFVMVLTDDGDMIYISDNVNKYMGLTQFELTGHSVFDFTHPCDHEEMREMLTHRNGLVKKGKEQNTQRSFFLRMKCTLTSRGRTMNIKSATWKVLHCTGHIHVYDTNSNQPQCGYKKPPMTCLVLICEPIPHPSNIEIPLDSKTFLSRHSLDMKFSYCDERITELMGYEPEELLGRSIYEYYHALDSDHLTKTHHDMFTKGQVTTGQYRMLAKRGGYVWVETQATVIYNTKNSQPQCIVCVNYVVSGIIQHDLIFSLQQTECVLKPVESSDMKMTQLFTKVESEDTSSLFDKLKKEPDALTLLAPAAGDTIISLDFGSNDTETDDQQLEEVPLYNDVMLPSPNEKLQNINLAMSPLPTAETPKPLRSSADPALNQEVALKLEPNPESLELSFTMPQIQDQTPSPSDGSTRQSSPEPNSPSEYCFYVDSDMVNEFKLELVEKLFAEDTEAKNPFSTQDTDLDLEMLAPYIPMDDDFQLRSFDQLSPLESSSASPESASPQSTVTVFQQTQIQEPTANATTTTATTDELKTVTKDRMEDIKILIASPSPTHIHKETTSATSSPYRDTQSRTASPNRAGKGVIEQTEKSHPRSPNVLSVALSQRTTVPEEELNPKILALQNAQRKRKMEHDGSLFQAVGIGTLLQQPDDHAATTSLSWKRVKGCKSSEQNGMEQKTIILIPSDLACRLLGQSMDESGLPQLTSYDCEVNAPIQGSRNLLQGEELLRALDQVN
# In short: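 In this multiplexed cell assay, HepG2 cells bearing transfected cis reporters are dosed for 24 h and reporter mRNA is read by RT-PCR plus capillary electrophoresis; signal increases and decreases are both scored against DMSO.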
# [7] = target: Hepatocyte nuclear factor 6 (Homo sapiens) (UniProt Q9UBC0); test: ATG_HNF6_CIS: Attagene CIS-FACTORIAL HepG2 Assay for human Hepatocyte Nuclear Factor 6 (HNF6) (AID 2282952); conditions: HepG2 Attagene cis-factorial HNF6 reporter transcription; actives raise or lower the signal
# Hepatocyte nuclear factor 6 (Homo sapiens), sequence (Q9UBC0 whole entry, looked up, the tested form may be a part): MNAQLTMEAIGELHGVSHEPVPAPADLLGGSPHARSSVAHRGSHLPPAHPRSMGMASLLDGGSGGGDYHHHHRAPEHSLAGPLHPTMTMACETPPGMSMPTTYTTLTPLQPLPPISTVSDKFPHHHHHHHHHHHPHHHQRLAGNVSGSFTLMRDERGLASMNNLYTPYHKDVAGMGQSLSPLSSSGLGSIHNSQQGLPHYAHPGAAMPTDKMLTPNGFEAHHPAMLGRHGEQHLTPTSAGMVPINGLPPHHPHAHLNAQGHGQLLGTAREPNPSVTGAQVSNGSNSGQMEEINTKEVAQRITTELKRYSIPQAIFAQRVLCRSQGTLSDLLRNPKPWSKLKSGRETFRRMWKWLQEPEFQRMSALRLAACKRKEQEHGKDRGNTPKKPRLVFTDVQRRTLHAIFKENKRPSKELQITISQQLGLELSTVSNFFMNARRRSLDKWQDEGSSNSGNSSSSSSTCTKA
# In short: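 Reporter mRNA induction or loss in HepG2 after 24 h exposure; transient cis-MRTU transfection; fragments quantified by capillary electrophoresis; bidirectional analysis, DMSO as negative control.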
# [8] = target: Heat shock factor protein 1 (Homo sapiens) (UniProt Q00613); test: ATG_HSE_CIS: Attagene CIS-FACTORIAL HepG2 Assay for human Heat Shock Transcription Factor 1 (HSE) (AID 2282953); conditions: HepG2 HSE cis-reporter, Attagene RNA transcription; actives raise or lower the signal
# Heat shock factor protein 1 (Homo sapiens), sequence (Q00613 whole entry, looked up, the tested form may be a part): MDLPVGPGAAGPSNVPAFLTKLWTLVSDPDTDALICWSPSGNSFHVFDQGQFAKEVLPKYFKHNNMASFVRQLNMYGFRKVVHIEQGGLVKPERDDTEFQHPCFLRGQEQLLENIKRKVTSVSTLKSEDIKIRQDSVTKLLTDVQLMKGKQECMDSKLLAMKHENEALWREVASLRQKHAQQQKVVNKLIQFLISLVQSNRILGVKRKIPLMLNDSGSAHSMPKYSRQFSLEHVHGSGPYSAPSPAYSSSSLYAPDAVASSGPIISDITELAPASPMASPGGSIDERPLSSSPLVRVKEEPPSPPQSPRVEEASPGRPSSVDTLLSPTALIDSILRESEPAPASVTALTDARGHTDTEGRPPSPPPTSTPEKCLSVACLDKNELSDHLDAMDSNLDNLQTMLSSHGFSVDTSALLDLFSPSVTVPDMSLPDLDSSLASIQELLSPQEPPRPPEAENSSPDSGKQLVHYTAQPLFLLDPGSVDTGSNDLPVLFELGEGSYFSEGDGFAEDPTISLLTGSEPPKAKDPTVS
# In short: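 Cells were transfected with cis-element-driven reporter constructs, dosed for 24 h, then total RNA was reverse-transcribed and reporter cDNA amplified, FAM-labelled and digested with HpaI. Fragments were resolved by capillary electrophoresis; gain or loss was fitted against DMSO.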
# [9] = ATG_MRE_CIS: Attagene CIS-FACTORIAL HepG2 Assay for human Metal Responsive Element (MRE) (AID 2282954); conditions: HepG2 MRE cis-reporter transcription, Attagene multiplex; actives raise or lower the signal
# In short: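 Fluorescent reporter fragments separated by capillary electrophoresis give mRNA induction for the MRE unit after 24 h treatment of transfected HepG2 cells. Endogenous transcription-factor activity is read; DMSO serves as negative control and baseline.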
# [10] = ATG_PBREM_CIS: Attagene CIS-FACTORIAL HepG2 Assay for human Phenobarbital-responsive Enhancer Module (PBREM) (AID 2282955); conditions: HepG2 PBREM cis-reporter, Attagene multiplexed transcription; actives raise or lower the signal
# In short: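 After a 24 h incubation with test chemical, transfected HepG2 cells yield total RNA; reporter-specific RT-PCR products are fluorescently labelled, HpaI-digested and resolved by capillary electrophoresis against ROX size standards.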
# [11] = target: Paired box protein Pax-6 (Homo sapiens) (UniProt P26367); test: ATG_Pax6_CIS: Attagene CIS-FACTORIAL HepG2 Assay for human Paired Box 6 (PAX6) (AID 2282956); conditions: HepG2 CIS-FACTORIAL PAX6 reporter transcription, RNA readout; actives raise or lower the signal
# Paired box protein Pax-6 (Homo sapiens), sequence (P26367 whole entry, looked up): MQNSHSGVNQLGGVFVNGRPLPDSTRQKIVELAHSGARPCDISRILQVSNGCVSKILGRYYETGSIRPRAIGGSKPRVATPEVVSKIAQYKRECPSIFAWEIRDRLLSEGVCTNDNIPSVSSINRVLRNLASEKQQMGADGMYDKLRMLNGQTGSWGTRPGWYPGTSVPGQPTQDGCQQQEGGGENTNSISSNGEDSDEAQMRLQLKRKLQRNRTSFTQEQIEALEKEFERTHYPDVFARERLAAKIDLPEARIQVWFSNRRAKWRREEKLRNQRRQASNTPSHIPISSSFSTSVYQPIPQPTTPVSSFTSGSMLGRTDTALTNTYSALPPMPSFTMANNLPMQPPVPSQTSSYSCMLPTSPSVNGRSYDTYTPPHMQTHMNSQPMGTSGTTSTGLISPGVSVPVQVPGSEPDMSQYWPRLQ
# In short: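 Multiplexed cis-reporter HepG2 system; 24 h treatment; reporter mRNA read by RT-PCR/CE fluorescence; bidirectional fit vs DMSO.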
# [12] = ATG_PXRE_CIS: Attagene CIS-FACTORIAL HepG2 Assay for human Pregnane X Receptor Element (PXRE) (AID 2282957); conditions: HepG2 Attagene CIS-FACTORIAL PXRE reporter, mRNA; actives raise or lower the signal
# In short: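 Transiently transfected HepG2 cells were dosed and incubated for 24 h. RNA was then isolated, DNase-treated, reverse-transcribed and reporter sequences amplified. Labeled, HpaI-digested fragments were quantified by capillary electrophoresis against DMSO.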
# [13] = ATG_RORE_CIS: Attagene CIS-FACTORIAL HepG2 Assay for human RAR-related Orphan Receptor Element (RORE) (AID 2282959); conditions: HepG2 Attagene cis-factorial RORE reporter, mRNA; actives raise or lower the signal
# In short: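 Fluorescence intensity of reporter-specific cDNA fragments, separated by capillary electrophoresis, gives the signal. Source: HepG2 liver cells transiently transfected with cis-element reporters and exposed 24 h; DMSO-normalized bidirectional fit.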
# [14] = target: Transcription factor Sp1 (Homo sapiens) (UniProt P08047); test: ATG_Sp1_CIS: Attagene CIS-FACTORIAL HepG2 Assay for human Specificity Protein 1 (Sp1) (AID 2282961); conditions: HepG2 Sp1 cis-reporter transcription, actives raise or lower the signal
# Transcription factor Sp1 (Homo sapiens), sequence (P08047 whole entry, looked up): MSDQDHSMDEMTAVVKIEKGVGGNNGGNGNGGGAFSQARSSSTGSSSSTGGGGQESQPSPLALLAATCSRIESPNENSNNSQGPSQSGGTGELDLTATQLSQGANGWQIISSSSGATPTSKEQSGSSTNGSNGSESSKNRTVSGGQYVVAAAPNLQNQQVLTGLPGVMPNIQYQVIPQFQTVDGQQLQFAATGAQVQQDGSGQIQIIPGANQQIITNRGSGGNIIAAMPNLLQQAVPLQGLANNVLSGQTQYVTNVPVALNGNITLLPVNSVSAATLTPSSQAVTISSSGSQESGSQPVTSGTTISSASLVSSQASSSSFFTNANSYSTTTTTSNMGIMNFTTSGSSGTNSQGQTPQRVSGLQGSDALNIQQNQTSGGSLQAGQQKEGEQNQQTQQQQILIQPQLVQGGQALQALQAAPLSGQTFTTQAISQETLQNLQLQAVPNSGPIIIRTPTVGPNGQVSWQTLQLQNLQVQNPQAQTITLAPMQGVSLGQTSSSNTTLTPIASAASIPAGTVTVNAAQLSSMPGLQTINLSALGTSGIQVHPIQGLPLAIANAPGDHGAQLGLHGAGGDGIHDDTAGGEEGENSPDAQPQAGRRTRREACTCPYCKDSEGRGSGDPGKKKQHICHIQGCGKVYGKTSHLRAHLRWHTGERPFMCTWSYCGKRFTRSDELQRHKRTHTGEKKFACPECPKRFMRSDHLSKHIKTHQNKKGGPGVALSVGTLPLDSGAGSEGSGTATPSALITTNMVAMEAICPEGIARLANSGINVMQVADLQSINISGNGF
# In short: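 Sp1-driven reporter mRNA, read as capillary electrophoresis fluorescence after RT-PCR, in transiently transfected HepG2 cells dosed for 24 h; signal change in either direction relative to DMSO.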
# [15] = ATG_SREBP_CIS: Attagene CIS-FACTORIAL HepG2 Assay for human Sterol Regulatory Element Binding (SREBP) (AID 2282962); conditions: HepG2 Attagene cis-factorial SREBP reporter, mRNA; actives raise or lower the signal
# In short: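 mRNA induction of transfected cis-promoter reporters in HepG2 cells, 24 h post-dose. Detection: RT-PCR with 6-FAM-labelled products, HpaI digest, capillary electrophoresis. DMSO served as negative control and baseline.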
# [16] = target: Signal transducer and activator of transcription 3 (Homo sapiens) (UniProt P40763); test: ATG_STAT3_CIS: Attagene CIS-FACTORIAL HepG2 Assay for human Signal Transducer and Activator of Transcription 3 (STAT3) (AID 2282963); conditions: HepG2, Attagene cis-factorial STAT3 reporter transcription; actives raise or lower the signal
# Signal transducer and activator of transcription 3 (Homo sapiens), sequence (P40763 whole entry, looked up): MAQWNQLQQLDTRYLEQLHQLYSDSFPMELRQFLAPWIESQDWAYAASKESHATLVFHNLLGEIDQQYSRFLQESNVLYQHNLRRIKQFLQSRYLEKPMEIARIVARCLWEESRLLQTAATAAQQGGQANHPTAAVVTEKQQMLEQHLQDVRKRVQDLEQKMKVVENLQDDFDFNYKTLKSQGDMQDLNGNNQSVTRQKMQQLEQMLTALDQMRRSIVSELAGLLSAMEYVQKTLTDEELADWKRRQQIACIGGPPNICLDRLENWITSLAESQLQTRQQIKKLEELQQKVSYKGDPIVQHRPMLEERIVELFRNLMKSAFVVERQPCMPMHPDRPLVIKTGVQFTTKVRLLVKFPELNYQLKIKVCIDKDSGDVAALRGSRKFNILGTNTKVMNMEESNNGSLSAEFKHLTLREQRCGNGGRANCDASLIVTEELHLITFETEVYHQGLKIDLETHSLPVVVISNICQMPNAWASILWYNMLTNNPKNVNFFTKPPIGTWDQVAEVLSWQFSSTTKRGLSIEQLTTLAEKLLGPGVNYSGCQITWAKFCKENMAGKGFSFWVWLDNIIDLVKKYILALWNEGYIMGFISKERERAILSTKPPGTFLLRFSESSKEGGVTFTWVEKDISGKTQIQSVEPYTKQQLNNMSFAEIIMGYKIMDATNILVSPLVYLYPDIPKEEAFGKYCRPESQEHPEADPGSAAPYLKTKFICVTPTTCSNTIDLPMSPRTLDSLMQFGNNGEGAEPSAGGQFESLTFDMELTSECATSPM
# In short: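 Values derive from bidirectional fits relative to DMSO of reporter mRNA levels, measured by RT-PCR with capillary electrophoresis, in HepG2 cells carrying transiently transfected cis-regulated reporter units and exposed 24 h.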
# [17] = ATG_TA_CIS: Attagene CIS-FACTORIAL HepG2 Assay for human TA Basal Promoter (AID 2282964); conditions: HepG2 Attagene CIS-factorial TA basal promoter reporter; actives raise or lower the signal
# In short: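 Steps: transfect HepG2 with MRTUs; dose 24 h; isolate RNA, DNase-treat, reverse-transcribe; PCR and FAM-label reporter cDNA; digest with HpaI 2h at 37 C; run capillary electrophoresis. Activity fitted both directions against DMSO.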
# [18] = ATG_PPRE_CIS: Attagene CIS-FACTORIAL HepG2 Assay for human Peroxisome Proliferator-activated Response Element (PPRE) (AID 2282958); conditions: HepG2 PPRE cis-element reporter, Attagene transcription factor profiling; actives raise or lower the signal
# In short: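 Multiplexed reporter transcription units under cis-regulatory promoters were transfected into HepG2 cells to capture endogenous factor activity. A 24 h incubation preceded RNA isolation and fluorescent RT-PCR fragment analysis.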
# [19] = ATG_Sox_CIS: Attagene CIS-FACTORIAL HepG2 Assay for human SRY-box transcription factor (SOX) (AID 2282960); conditions: HepG2 Attagene cis-factorial SOX reporter, mRNA; actives raise or lower the signal
# In short: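 After 24 h of chemical treatment, transfected HepG2 reporter cells are lysed for total RNA. Transcript levels come from RT-PCR with labelled primer extension and capillary electrophoresis, analysed bidirectionally versus DMSO.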
structure (smiles),measurement,setting,value
C=C(C)OC(C)=O,outcome,[1],inactive
same,outcome,[2],inactive
same,outcome,[3],inactive
same,outcome,[4],inactive
same,outcome,[5],inactive
same,outcome,[6],inactive
same,outcome,[7],inactive
same,outcome,[8],inactive
same,outcome,[9],inactive
same,outcome,[10],inactive
same,outcome,[11],inactive
same,outcome,[12],inactive
same,outcome,[13],inactive
same,outcome,[14],inactive
same,outcome,[15],inactive
same,outcome,[16],inactive
same,outcome,[17],inactive
CCCC(C)C(=O)OCC (stereo unspecified),outcome,[1],inactive
same,outcome,[2],inactive
same,outcome,[3],inactive
same,outcome,[4],inactive
same,outcome,[5],inactive
same,outcome,[6],inactive
same,outcome,[7],inactive
same,outcome,[8],inactive
same,outcome,[9],inactive
same,outcome,[10],inactive
same,outcome,[18],inactive
same,outcome,[13],inactive
same,outcome,[19],inactive
same,outcome,[14],inactive
same,outcome,[15],inactive
same,outcome,[16],inactive
same,outcome,[17],inactive
O=C(Oc1ccccc1)c1ccccc1O,outcome,[1],inactive
same,outcome,[2],inactive
same,outcome,[3],inactive
same,outcome,[4],inactive
same,outcome,[5],inactive
same,outcome,[6],inactive
same,outcome,[7],inactive
same,outcome,[8],inactive
same,outcome,[9],inactive
same,outcome,[10],inactive
same,outcome,[11],inactive
same,outcome,[12],inactive
same,outcome,[13],inactive
same,outcome,[19],inactive
same,outcome,[14],inactive
same,outcome,[15],inactive
same,outcome,[16],inactive
C=C[C@@]1(C)CC(=O)[C@]2(O)[C@@]3(C)[C@@H](O)CCC(C)(C)[C@@H]3[C@H](O)[C@H](OC(C)=O)[C@@]2(C)O1,outcome,[1],inactive
same,outcome,[2],inactive
same,outcome,[3],inactive
same,outcome,[4],inactive
same,outcome,[5],inactive
same,outcome,[6],inactive
same,outcome,[7],inactive
same,outcome,[8],inactive
same,outcome,[9],inactive
same,AC50,[10],0.803 µM (active)
same,outcome,[11],inactive
same,outcome,[18],inactive
same,outcome,[13],inactive
same,outcome,[19],inactive
same,outcome,[14],inactive
same,outcome,[15],inactive
same,outcome,[16],inactive
same,outcome,[17],inactive
CCCCOC(=O)C(C)CC (stereo unspecified),outcome,[1],inactive
same,outcome,[2],inactive
same,outcome,[3],inactive
same,outcome,[4],inactive
same,outcome,[5],inactive
same,outcome,[6],inactive
same,outcome,[7],inactive
same,outcome,[8],inactive
same,outcome,[9],inactive
same,outcome,[10],inactive
same,AC50,[12],27.1 µM (active)
same,outcome,[13],inactive
same,outcome,[19],inactive
same,outcome,[14],inactive
same,outcome,[15],inactive
same,outcome,[16],inactive
same,outcome,[17],inactive
CC(=O)CCC1=C(C)CCCC1(C)C,outcome,[1],inactive
same,outcome,[2],inactive
same,outcome,[3],inactive
same,outcome,[4],inactive
same,outcome,[5],inactive
same,outcome,[6],inactive
same,outcome,[7],inactive
same,outcome,[8],inactive
same,outcome,[9],inactive
same,outcome,[10],inactive
same,AC50,[12],4.36 µM (active)
same,outcome,[18],inactive
same,outcome,[13],inactive
same,outcome,[19],inactive
same,outcome,[14],inactive
same,outcome,[15],inactive
same,outcome,[16],inactive
same,outcome,[17],inactive
C=CC(=O)NC(C)(C)C,outcome,[1],inactive
same,outcome,[2],inactive
same,outcome,[3],inactive
same,outcome,[4],inactive
same,outcome,[5],inactive
same,outcome,[6],inactive
same,outcome,[7],inactive
same,outcome,[8],inactive
same,outcome,[9],inactive
same,outcome,[10],inactive
same,outcome,[13],inactive
same,outcome,[19],inactive
same,outcome,[14],inactive
same,outcome,[15],inactive
same,outcome,[16],inactive
same,outcome,[17],inactive
Nc1ccnc(=O)[nH]1,outcome,[1],inactive
same,outcome,[2],inactive
same,outcome,[3],inactive
same,outcome,[4],inactive
same,outcome,[5],inactive
same,outcome,[6],inactive
same,outcome,[7],inactive
same,outcome,[8],inactive
same,outcome,[9],inactive
same,outcome,[11],inactive
same,outcome,[12],inactive
same,outcome,[18],inactive
same,outcome,[13],inactive
same,outcome,[19],inactive
same,outcome,[14],inactive
same,outcome,[15],inactive
